Reference: ChEMBL document CHEMBL1201862, “PubChem BioAssay data set” (2004)
Among all 420,000 compounds or so, about 50,000 (12%) were called active. Another 26% or so got no clear call; they are omitted. The calls are words filed in the database; no cut-off is given here. Many of the other results were omitted from the sample, so actives are more common in it than they were.

molecular target: Tyrosyl-DNA phosphodiesterase 1 (Homo sapiens) (UniProt Q9NUW8); assay: qHTS for Inhibitors of human tyrosyl-DNA phosphodiesterase 1 (TDP1): qHTS in cells in presence of CPT.; format: functional
Sequence (Q9NUW8 whole entry): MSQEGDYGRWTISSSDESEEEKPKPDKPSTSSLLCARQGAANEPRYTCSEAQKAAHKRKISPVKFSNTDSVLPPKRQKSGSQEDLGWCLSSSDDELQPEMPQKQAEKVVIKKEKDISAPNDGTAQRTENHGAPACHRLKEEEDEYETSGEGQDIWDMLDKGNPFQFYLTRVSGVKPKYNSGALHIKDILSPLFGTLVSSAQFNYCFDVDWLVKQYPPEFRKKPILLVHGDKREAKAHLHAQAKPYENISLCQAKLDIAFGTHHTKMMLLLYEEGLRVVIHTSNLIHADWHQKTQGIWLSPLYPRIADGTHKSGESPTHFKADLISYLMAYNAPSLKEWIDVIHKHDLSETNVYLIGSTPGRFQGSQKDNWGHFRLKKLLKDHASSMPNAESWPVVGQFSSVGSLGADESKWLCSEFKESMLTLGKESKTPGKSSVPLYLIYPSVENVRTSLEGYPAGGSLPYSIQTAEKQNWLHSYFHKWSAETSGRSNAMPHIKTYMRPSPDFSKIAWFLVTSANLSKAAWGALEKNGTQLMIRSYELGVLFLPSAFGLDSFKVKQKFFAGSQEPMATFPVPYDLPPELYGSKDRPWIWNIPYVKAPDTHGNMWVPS

Potency, active:
COc1ccc(OC)c(/C=C/c2cccc3c2N(CCCCI)C=S3/C=C/c2cc(OC)ccc2OC)c1 (stereo not given) 6.31 µM
Cc1cccc2c1N(CCCCI)C=S2C (stereo not given) 3.98 µM
ICCCCN1C=S(CI)c2ccccc21 (stereo not given) 10 µM
CC(C)C(C)c1cccc2c1NC=S2C(C)C(C)C (stereo not given) 5.62 µM
COc1ccccc1/C=C/C(=O)c1cccs1 9.44 µM
